From PubChem
C diff growth = C. difficile growth inhibitors, primary screen, HTS | Clostridium difficile clinical isolate growth, OD600, 24 h; hits give low values | growth activity, negative = inhibition, % at 16 µg/mL (by protocol) | hit rate 0.25% among 86,000;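 active means mean growth activity at or below -80% and every replicate also at or below -80%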;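 further: 0% = DMSO wells and -100% = levofloxacin 16 µg/mL wells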
T cruzi growth = T. cruzi intracellular proliferation inhibitors, primary screen, cell-based, beta-gal Tulahuen parasites, NIH3T3 host, luminescence | T. cruzi beta-gal in NIH3T3, GalScreen luminescence, 90 h | hit rate 5.9% among 77,000 | inhibition, % at 8.34 µM;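 active means mean inhibition above about 93%, with at least 55% of replicates each passing it, limit read from the data, passing the limit was not always enough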
Pf Dd2 inh = P. falciparum Dd2 growth inhibitors, primary screen, SYBR Green fluorescence, single dose replicates; 72 h; hits give low values; activity change, % at 10 µM; hit rate 2.3% among 94,000; AID 1159554, 2015; in the data active means activity change below about -80%
* = called active by the depositor; . = no result shown. In the library only some 6.7% were active in any assay of this set; here they are far more common.

SMILES	C diff growth	T cruzi growth	Pf Dd2 inh
C[C@@H]1CN([C@H](C)CO)C(=O)c2ccccc2-c2ccccc2CO[C@H]1CN(C)S(=O)(=O)c1ccc(Cl)cc1	6.7	50.3	-37.7
COc1ccc(C#Cc2cccc(-c3nc(C(=O)N[C@@H]4CCN(Cc5ccccc5)C4)cc4c3[C@@H](CCO)N(S(=O)C(C)(C)C)C4)c2)cc1OC (stereo partly drawn)	-2.4	.	-88.2*
CC(C)CC#Cc1ccc([C@@H]2[C@H](CO)N3CCCCN(C(=O)Nc4ccccc4)C[C@@H]23)cc1	-97.9*	58.6	-21.4
Cc1noc(C)c1NC(=O)N(C)C[C@@H]1Oc2ncc(C3=CCCCC3)cc2C(=O)N([C@@H](C)CO)C[C@@H]1C	.	.	20.3
CO[C@@H]1CN(C)C(=O)c2ccc(NC(=O)C3CCCCC3)cc2OC[C@@H](C)N(C)C[C@@H]1C	-2.0	-14.6	-2.0
C[C@@H]1CCCCO[C@H](CN(C)C(=O)C2CCCCC2)[C@@H](C)CN([C@@H](C)CO)C(=O)c2cc(NC(=O)Cc3ccccc3)ccc2O1	3.6	42.0	-84.9*
C[C@H]1CN([C@@H](C)CO)C(=O)c2c(c3ccccc3n2C)-c2ccccc2CO[C@H]1CN(C)S(=O)(=O)c1ccc([N+](=O)[O-])cc1	-2.0	.	-89.2*
C[C@H](CO)N1C[C@H](C)[C@@H](CN(C)Cc2ccc3c(c2)OCO3)Oc2ccc(NC(=O)Nc3ccc4c(c3)OCO4)cc2CC1=O	7.7	78.8	-91.2*
COc1ccc(NC(=O)N2CCCCN3[C@@H](CO)[C@@H](c4ccc(C#Cc5ccccn5)cc4)[C@@H]3C2)cc1	10.7	57.8	-12.3
C[C@H]1CN([C@@H](C)CO)C(=O)c2cc(C3=CCCCC3)cnc2O[C@H]1CN(C)C(=O)c1cccnc1	-2.5	.	-2.1
COc1ccc(S(=O)(=O)N(C)C[C@@H]2Oc3c(NC(=O)CCCCCC(=O)Nc4ccccc4N)cccc3C(=O)N([C@@H](C)CO)C[C@@H]2C)cc1	1.3	.	-66.8
C[C@@H]1CN([C@@H](C)CO)C(=O)c2c(c3ccccc3n2C)-c2ccccc2CO[C@H]1CN(C)S(=O)(=O)c1ccccc1	.	78.0	-72.0
CN(C)C(=O)c1cccc(-c2cccc(-c3nc(C(=O)NC4CCCCC4)cc4c3[C@H](CCO)N([S@@](=O)C(C)(C)C)C4)c2)c1	.	77.7	-84.2*
C[C@H](CO)N1C[C@H](C)[C@H](CN(C)Cc2ccc(C(=O)Nc3ccccc3N)cc2)Oc2ccc(NS(=O)(=O)c3ccc(Cl)cc3)cc2CC1=O	1.5	.	-83.2*
Cc1noc(C)c1S(=O)(=O)Nc1ccc2c(c1)C(=O)N([C@H](C)CO)C[C@H](C)[C@H](CN(C)C(=O)Nc1ccccc1)OCCCC[C@H](C)O2	-4.5	37.2	-35.3
OC[C@@H]1Nc2ccc(-c3ccccc3)cc2[C@H]2[C@@H]1CCN2Cc1ccccc1F	71.2	49.6	-23.2
C[C@H](CO)N1C[C@H](C)[C@@H](CN(C)Cc2ccc(Oc3ccccc3)cc2)Oc2c(NS(=O)(=O)c3ccccc3)cccc2C1=O	-9.3	.	-17.7
CCC(=O)Nc1ccc2c(c1)C(=O)N(C)C[C@@H](OC)[C@@H](C)CN(C(=O)CN(C)C)[C@H](C)CO2	.	-46.3	.
CCCN(C)C[C@@H]1OCCCC[C@@H](C)Oc2ccc(NS(=O)(=O)c3ccc(OC)cc3)cc2C(=O)N([C@H](C)CO)C[C@@H]1C	-0.1	19.9	-45.1
C[C@@H]1CN([C@H](C)CO)C(=O)c2cc(NS(C)(=O)=O)ccc2O[C@@H]1CN(C)C(=O)Nc1ccc(F)cc1	-0.2	37.0	18.6
O=C(c1cccnc1)N1CC(=O)N2[C@H](CO)[C@@H](c3ccc(/C=C/c4ccccc4)cc3)[C@@H]2C1	-9.5	.	-44.8
O=S(=O)(Cc1ccccc1)N1CCCCN2[C@H](CO)[C@@H](c3ccc(C#Cc4ccccc4)cc3)[C@H]2C1	53.8	56.7	-22.2
C[C@H](CO)N1C[C@H](C)[C@@H](CN(C)Cc2ccncc2)OCCCC[C@H](C)Oc2ccc(NC(=O)Nc3ccc(F)cc3)cc2C1=O	1.6	27.1	24.6
COc1ccc(NC(=O)Nc2ccc3c(c2)C(=O)N(C)C[C@@H](OC)[C@H](C)CN[C@H](C)CO3)cc1	-12.3	-39.3	0.9
C[C@@H]1CN([C@@H](C)CO)C(=O)c2cc(NC(=O)Cc3ccccc3)ccc2O[C@@H](C)CCCCO[C@H]1CN(C)C(=O)C1CCCCC1	-2.0	16.4	-55.7
SMILES	C diff growth	T cruzi growth	Pf Dd2 inh
C[C@@H]1CN([C@@H](C)CO)C(=O)Cc2cc(NC(=O)Nc3ccccc3)ccc2O[C@H]1CN(C)Cc1ccc(Oc2ccccc2)cc1	29.2	72.3	-87.1*
C[C@H](CO)N1C[C@H](C)[C@H](CN(C)C(=O)Nc2ccc3c(c2)OCO3)Oc2ncc(-c3cccnc3)cc2C1=O	1.4	23.2	13.4
C[C@@H]1CN([C@@H](C)CO)C(=O)Cc2cc(NC(=O)Cc3cn(C)c4ccccc34)ccc2O[C@H]1CN(C)Cc1ccc(Cl)c(Cl)c1	6.5	94.6	-81.7*
COc1ccc(CN(C)C[C@H]2OCCCC[C@H](C)Oc3ccc(NS(=O)(=O)c4ccc(OC)cc4)cc3C(=O)N([C@@H](C)CO)C[C@H]2C)cc1	-18.8	.	-83.2*
COc1ccccc1C#Cc1ccc2c(c1)[C@@H]1[C@@H](CCN1C(=O)c1ccncc1)[C@@H](CO)N2	-94.6*	85.0	-45.3
O=C(Nc1ccc(F)cc1)N[C@H]1CC[C@H](CCNS(=O)(=O)c2cccc(Cl)c2)O[C@H]1CO	-7.9	-12.8	25.0
CC(C)CC#Cc1ccc2c(c1)O[C@H](CN(C)C(=O)C1CCC1)[C@@H](C)CN([C@H](C)CO)S2(=O)=O	8.1	93.4	-45.7
COc1ccc2c3c([nH]c2c1)[C@H](CO)N(Cc1ccncc1)CC31CCN(Cc2ccc(-c3ccccn3)cc2)CC1	-1.3	.	-89.0*
C[C@@H]1CN([C@@H](C)CO)C(=O)c2cccc(NS(=O)(=O)c3ccc(Cl)cc3)c2O[C@@H]1CN(C)Cc1ccncc1	0.1	30.0	5.4
COc1ccc(S(=O)(=O)Nc2ccc3c(c2)C(=O)N([C@@H](C)CO)C[C@H](C)[C@H](CN(C)C(=O)Nc2cccc4ccccc24)OCCCC[C@@H](C)O3)cc1	-7.4	.	-82.3*
COc1ccc(S(=O)(=O)N(C)C[C@@H]2OCCCC[C@@H](C)Oc3ccc(NC(=O)Nc4ccc(C(F)(F)F)cc4)cc3C(=O)N([C@@H](C)CO)C[C@@H]2C)cc1	7.0	84.8	-87.5*
C[C@H]1CN([C@@H](C)CO)C(=O)c2ccccc2-c2ccccc2CO[C@H]1CN(C)S(=O)(=O)c1ccc(Cl)cc1	-4.7	51.1	-82.8*
CCc1cnc(N2[C@H](C#N)[C@@H](c3ccccc3)[C@H]2CO)s1	-5.5	6.5	20.5
COc1ccc2c3c(n(C)c2c1)[C@H](CO)N(C(=O)Nc1ccc(F)cc1)CC31CN(S(=O)(=O)c2cccs2)C1	.	.	6.7
CNC[C@@H]1Oc2ccc(NC(=O)Nc3ccc(F)cc3)cc2C(=O)N([C@@H](C)CO)C[C@@H]1C	1.3	.	9.4
CCCC#Cc1ccc2c(c1)O[C@@H](CN(C)C(=O)C1CCCCC1)[C@@H](C)CN([C@@H](C)CO)S2(=O)=O	5.1	73.7	-27.0
C[C@H]1CCCCO[C@H](CN(C)Cc2ccccc2)[C@@H](C)CN([C@@H](C)CO)C(=O)c2cc(NC(=O)CCCN(C)C)ccc2O1	-1.6	44.9	-21.9
CCCC#Cc1ccc2c(c1)O[C@@H](CN(C)C(=O)C1CC1)[C@H](C)CN([C@H](C)CO)S2(=O)=O	-2.8	62.2	-37.7
C[C@H](CO)N1C[C@H](C)[C@@H](CN(C)Cc2ccc(-c3ccccc3)cc2)Oc2ccc(NC(=O)Nc3ccc4c(c3)OCO4)cc2CC1=O	79.0	56.2	-82.1*
C/C=C/c1ccc([C@@H]2[C@H](CO)N(C(C)=O)[C@H]2CNC(=O)CC2CC2)cc1	-4.1	94.4	3.1
